# Measured values taken from the supplement of paper PMC8728848.
# The sample as a whole holds a higher share of the strongest signals than the screen did.
# Experiments:
# Experiment in all cases: glycan array binding signal (z-score within array); higher = stronger binding
# Details in all cases: glycan notation: IUPAC condensed, linker removed
# [1] = target: Fuc(a1-2)Gal(b1-3)GlcNAc(b1-2)Man(a1-3)[Fuc(a1-2)Gal(b1-3)GlcNAc(b1-2)Man(a1-6)]Man(b1-4)GlcNAc(b1-4)GlcNAc
# How it was run: (§1)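 From the Consortium for Functional Glycomics database, 3228 arrays were curated, keeping only those whose protein sequence was available. Binding is given as a within-array Z-score averaged across arrays sharing a protein sequence and across linkers. Negative Z-scores can be read as non-binding.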
# [2] = target: Fuc(a1-2)Gal(b1-4)[Fuc(a1-3)]GlcNAc
# How it was run: as §1
# [3] = target: Fuc(a1-2)[Gal(a1-3)]Gal(b1-3)GalNAc
# How it was run: as §1
# [4] = target: Fuc(a1-2)[Gal(a1-3)]Gal(b1-3)GlcNAc(b1-2)Man(a1-3)[Fuc(a1-2)[Gal(a1-3)]Gal(b1-3)GlcNAc(b1-2)Man(a1-6)]Man(b1-4)GlcNAc(b1-4)GlcNAc
# How it was run: as §1
# [5] = target: Fuc(a1-2)[Gal(a1-3)]Gal(b1-4)GlcNAc(b1-3)GalNAc
# How it was run: as §1
# [6] = target: Fuc(a1-2)[GalNAc(a1-3)]Gal(b1-3)GlcNAc(b1-2)Man(a1-3)[Fuc(a1-2)[GalNAc(a1-3)]Gal(b1-3)GlcNAc(b1-2)Man(a1-6)]Man(b1-4)GlcNAc(b1-4)GlcNAc
# How it was run: as §1
# [7] = target: Fuc(a1-2)[GalNAc(a1-3)]Gal(b1-4)GlcNAc(b1-3)GalNAc
# How it was run: as §1
# [8] = target: Fuc(a1-3)[Gal(b1-4)]GlcNAc6S
# How it was run: as §1
# Fuc(b1-3)GlcNAc = target: Fuc(b1-3)GlcNAc
# How it was run: as §1
# Gal(a1-3)Gal = target: Gal(a1-3)Gal
# How it was run: as §1
# [9] = target: Gal(a1-3)Gal(b1-4)[Fuc(a1-3)]GlcNAc(b1-2)Man(a1-3)[Gal(a1-3)Gal(b1-4)[Fuc(a1-3)]GlcNAc(b1-2)Man(a1-6)]Man(b1-4)GlcNAc(b1-4)GlcNAc
# How it was run: as §1
# Gal(a1-3)GalNAc = target: Gal(a1-3)GalNAc
# How it was run: as §1
# [10] = target: Gal(b1-3)Gal(b1-4)GlcNAc(b1-2)Man(a1-3)[Gal(b1-3)Gal(b1-4)GlcNAc(b1-2)Man(a1-6)]Man(b1-4)GlcNAc(b1-4)GlcNAc
# How it was run: as §1
# [11] = target: Gal(b1-3)GalNAc(a1-3)[Fuc(a1-2)]Gal(b1-4)GlcNAc
# How it was run: as §1
# Gal(b1-3)GlcNAc = target: Gal(b1-3)GlcNAc
# How it was run: as §1
# [12] = target: Gal(b1-3)GlcNAc(b1-2)Man(a1-3)[Gal(b1-3)GlcNAc(b1-2)Man(a1-6)]Man(b1-4)GlcNAc(b1-4)GlcNAc
# How it was run: as §1
# [13] = target: Gal(b1-3)GlcNAc(b1-3)Gal(b1-4)GlcNAc
# How it was run: as §1
# [14] = target: Gal(b1-4)GlcNAc(b1-2)Man(a1-3)[Gal(b1-4)GlcNAc(b1-2)Man(a1-6)]Man(b1-4)GlcNAc(b1-4)[Fuc(a1-6)]GlcNAc
# How it was run: as §1
# [15] = target: Gal(b1-4)GlcNAc(b1-2)[Gal(b1-4)GlcNAc(b1-4)]Man(a1-3)[Gal(b1-4)GlcNAc(b1-2)Man(a1-6)]Man(b1-4)GlcNAc(b1-4)GlcNAc
# How it was run: as §1
# [16] = target: Gal(b1-4)GlcNAc(b1-3)Gal(b1-3)GlcNAc
# How it was run: as §1
# [17] = target: Gal(b1-4)GlcNAc(b1-3)Gal(b1-4)[Fuc(a1-3)GlcNAc(b1-6)]Gal(b1-4)Glc
# How it was run: as §1
# [18] = target: Gal(b1-4)GlcNAc(b1-3)[Gal(b1-4)GlcNAc(b1-6)]Gal(b1-4)GlcNAc
# How it was run: as §1
# [19] = target: Gal(b1-4)GlcNAc(b1-3)[GlcNAc(b1-6)]Gal(b1-4)GlcNAc
# How it was run: as §1
# [20] = target: Gal3S(b1-3)[Fuc(a1-4)]GlcNAc
# How it was run: as §1
# Gal3S(b1-4)Glc = target: Gal3S(b1-4)Glc
# How it was run: as §1
# Gal3S(b1-4)GlcNAc6S = target: Gal3S(b1-4)GlcNAc6S
# How it was run: as §1
# Gal6S(b1-4)GlcNAc6S = target: Gal6S(b1-4)GlcNAc6S
# How it was run: as §1
# GalNAc(b1-4)Gal(b1-4)Glc = target: GalNAc(b1-4)Gal(b1-4)Glc
# How it was run: as §1
# Glc(a1-4)Glc = target: Glc(a1-4)Glc
# How it was run: as §1
# Glc(a1-6)Glc(a1-6)Glc = target: Glc(a1-6)Glc(a1-6)Glc
# How it was run: as §1
# [21] = target: GlcNAc(a1-4)Gal(b1-4)GlcNAc(b1-3)Gal(b1-4)GlcNAc
# How it was run: as §1
# [22] = target: GlcNAc(a1-4)Gal(b1-4)GlcNAc(b1-3)Gal(b1-4)[Fuc(a1-3)]GlcNAc(b1-3)Gal(b1-4)[Fuc(a1-3)]GlcNAc
# How it was run: as §1
# [23] = target: GlcNAc(b1-2)[GlcNAc(b1-6)]Man(a1-6)[GlcNAc(b1-2)Man(a1-3)]Man(b1-4)GlcNAc(b1-4)GlcNAc
# How it was run: as §1
# [24] = target: GlcNAc(b1-2)[GlcNAc(b1-6)]Man(a1-6)[GlcNAc(b1-2)Man(a1-3)][GlcNAc(b1-4)]Man(b1-4)GlcNAc(b1-4)GlcNAc
# How it was run: as §1
# [25] = target: GlcNAc(b1-3)[GlcNAc(b1-4)][GlcNAc(b1-6)]GlcNAc
# How it was run: as §1
# GlcNAc(b1-4)GlcNAc = target: GlcNAc(b1-4)GlcNAc
# How it was run: as §1
# [26] = target: Man(a1-3)[Man(a1-6)]Man(b1-4)GlcNAc(b1-4)GlcNAc
# How it was run: as §1
# [27] = target: Neu5Ac(a2-3)Gal(b1-3)GlcNAc
# How it was run: as §1
# [28] = target: Neu5Ac(a2-3)Gal(b1-3)[Neu5Ac(a2-6)]GalNAc
# How it was run: as §1
# [29] = target: Neu5Ac(a2-3)Gal(b1-4)GlcNAc(b1-6)[Gal(b1-3)]GalNAc
# How it was run: as §1
# [30] = target: Neu5Ac(a2-3)Gal(b1-4)[Fuc(a1-3)]GlcNAc(b1-3)GalNAc
# How it was run: as §1
# Neu5Ac(a2-3)GalNAc = target: Neu5Ac(a2-3)GalNAc
# How it was run: as §1
# [31] = target: Neu5Ac(a2-6)Gal(b1-4)GlcNAc(b1-2)Man(a1-3)[Gal(b1-4)GlcNAc(b1-2)Man(a1-6)]Man(b1-4)GlcNAc(b1-4)GlcNAc
# How it was run: as §1
# [32] = target: Neu5Ac(a2-6)Gal(b1-4)GlcNAc(b1-2)Man(a1-6)Man(b1-4)GlcNAc(b1-4)GlcNAc
# How it was run: as §1
# [33] = target: Neu5Ac(a2-8)Neu5Ac(a2-3)[GalNAc(b1-4)]Gal(b1-4)Glc
# How it was run: as §1
# [34] = target: Neu5Ac(a2-8)Neu5Ac(a2-8)Neu5Ac(a2-3)[GalNAc(b1-4)]Gal(b1-4)Glc
# How it was run: as §1
# [35] = target: Neu5Ac(b2-6)Gal(b1-4)GlcNAc
# How it was run: as §1
# [36] = target: Neu5Ac9Ac(a2-3)Gal(b1-3)GlcNAc
# How it was run: as §1
# [37] = target: Neu5Gc(b2-6)Gal(b1-4)GlcNAc
# How it was run: as §1
binder,measurement,setting,value
"Eosinophil-derived neurotoxin (EDN) (Homo sapiens), P10153 (protein) MVPKLFTSQICLLLLLGLLAVEGSLHVKPPQFTWAQWFETQHINMTSQQCTNAMQVINNYQRRCKNQNTFLLTTFANVVNVCGNPNMTCPSNKTRKNCHHSGSQVPLIHCNLTTPSPQNISNCRYAQTPANMFYIVACDNRDQRRDPPQYPVVPVHLDRII",glycan array binding signal (z-score),[1],0.954
same,glycan array binding signal (z-score),[2],-0.438
same,glycan array binding signal (z-score),[3],-0.092
same,glycan array binding signal (z-score),[4],0.666
same,glycan array binding signal (z-score),[5],-0.523
same,glycan array binding signal (z-score),[6],0.308
same,glycan array binding signal (z-score),[7],0.483
same,glycan array binding signal (z-score),[8],0.272
same,glycan array binding signal (z-score),Fuc(b1-3)GlcNAc,-0.332
same,glycan array binding signal (z-score),Gal(a1-3)Gal,-0.363
same,glycan array binding signal (z-score),[9],0.387
same,glycan array binding signal (z-score),Gal(a1-3)GalNAc,-0.593
same,glycan array binding signal (z-score),[10],0.187
same,glycan array binding signal (z-score),[11],0.269
same,glycan array binding signal (z-score),Gal(b1-3)GlcNAc,-0.339
same,glycan array binding signal (z-score),[12],-0.33
same,glycan array binding signal (z-score),[13],0.648
same,glycan array binding signal (z-score),[14],1.36
same,glycan array binding signal (z-score),[15],-0.461
same,glycan array binding signal (z-score),[16],-0.443
same,glycan array binding signal (z-score),[17],0.142
same,glycan array binding signal (z-score),[18],1.13
same,glycan array binding signal (z-score),[19],1.36
same,glycan array binding signal (z-score),[20],0.104
same,glycan array binding signal (z-score),Gal3S(b1-4)Glc,-0.269
same,glycan array binding signal (z-score),Gal3S(b1-4)GlcNAc6S,-0.506
same,glycan array binding signal (z-score),Gal6S(b1-4)GlcNAc6S,-0.122
same,glycan array binding signal (z-score),GalNAc(b1-4)Gal(b1-4)Glc,-0.211
same,glycan array binding signal (z-score),Glc(a1-4)Glc,-0.482
same,glycan array binding signal (z-score),Glc(a1-6)Glc(a1-6)Glc,0.261
same,glycan array binding signal (z-score),[21],12.5
same,glycan array binding signal (z-score),[22],1.45
same,glycan array binding signal (z-score),[23],-0.199
same,glycan array binding signal (z-score),[24],0.017
same,glycan array binding signal (z-score),[25],0.413
same,glycan array binding signal (z-score),GlcNAc(b1-4)GlcNAc,-0.215
same,glycan array binding signal (z-score),[26],-0.552
same,glycan array binding signal (z-score),[27],-0.205
same,glycan array binding signal (z-score),[28],0.143
same,glycan array binding signal (z-score),[29],1.16
same,glycan array binding signal (z-score),[30],0.955
same,glycan array binding signal (z-score),Neu5Ac(a2-3)GalNAc,0.007
same,glycan array binding signal (z-score),[31],1.86
same,glycan array binding signal (z-score),[32],0.578
same,glycan array binding signal (z-score),[33],1.66
same,glycan array binding signal (z-score),[34],-0.121
same,glycan array binding signal (z-score),[35],0.387
same,glycan array binding signal (z-score),[36],-0.207
same,glycan array binding signal (z-score),[37],0.153
